# Test results as given in PubChem BioAssay.
# Target: Focal adhesion kinase 1 (Homo sapiens) (UniProt Q05397)
# Test: small-molecule microarray binders of FAK, primary screen, biochemical, 635/667 nm fluorescence, BSA, DTT (AID 1130);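 further: composite of spot emission at 667 nm and signal to noise over triplicate slides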
# Conditions: PTK2 binding, 635 nm fluorescence, higher = more signal
# Focal adhesion kinase 1 (Homo sapiens), sequence (Q05397 whole entry, looked up): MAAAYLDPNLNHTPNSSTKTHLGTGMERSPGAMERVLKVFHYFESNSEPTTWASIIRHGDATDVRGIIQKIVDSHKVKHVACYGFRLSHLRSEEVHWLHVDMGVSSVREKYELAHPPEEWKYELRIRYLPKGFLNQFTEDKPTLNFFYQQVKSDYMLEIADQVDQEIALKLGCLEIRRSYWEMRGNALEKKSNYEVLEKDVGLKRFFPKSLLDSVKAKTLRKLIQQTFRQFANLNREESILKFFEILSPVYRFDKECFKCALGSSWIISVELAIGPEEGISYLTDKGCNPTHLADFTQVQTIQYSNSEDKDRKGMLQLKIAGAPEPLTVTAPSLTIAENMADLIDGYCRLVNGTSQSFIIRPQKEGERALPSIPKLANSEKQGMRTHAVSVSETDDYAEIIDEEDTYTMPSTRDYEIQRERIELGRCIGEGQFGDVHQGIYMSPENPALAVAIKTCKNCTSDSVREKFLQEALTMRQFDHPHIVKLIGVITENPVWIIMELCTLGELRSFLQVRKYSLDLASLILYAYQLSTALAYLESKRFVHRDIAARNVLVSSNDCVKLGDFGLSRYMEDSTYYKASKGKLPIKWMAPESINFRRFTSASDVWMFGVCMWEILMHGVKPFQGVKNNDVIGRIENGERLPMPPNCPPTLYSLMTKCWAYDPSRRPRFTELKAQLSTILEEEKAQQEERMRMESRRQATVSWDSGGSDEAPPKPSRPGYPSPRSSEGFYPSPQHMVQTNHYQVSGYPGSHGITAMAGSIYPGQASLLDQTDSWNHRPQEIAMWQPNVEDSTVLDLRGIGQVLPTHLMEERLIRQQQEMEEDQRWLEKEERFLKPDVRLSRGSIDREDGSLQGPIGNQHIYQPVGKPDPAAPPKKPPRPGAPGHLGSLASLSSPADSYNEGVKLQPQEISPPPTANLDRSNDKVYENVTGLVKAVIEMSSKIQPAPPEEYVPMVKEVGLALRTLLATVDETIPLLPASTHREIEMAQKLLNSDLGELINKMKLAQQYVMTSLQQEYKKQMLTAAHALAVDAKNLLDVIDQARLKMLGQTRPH
row,Compound,composite z-score
1,C[N+](C)(C)CCCCNC(=O)[C@H]1C[C@H]2C(=O)N[C@@H](Cc3ccccc3)C(=O)N2[C@H]1c1cccc(OCCO)c1,0.193
2,CC(C)[Si](C#CCCc1ccccc1)(O[C@H](c1ccccc1)c1cn(Cc2ccccc2)nn1)C(C)C,0.104
3,COc1ccc([Si](C)(C)[C@@H]2[C@@H](CC(=O)N3Cc4ccccc4C[C@H]3CO)O[C@]3(C(=O)N(Cc4cccc(N5CCOC5=O)c4)c4ccccc43)[C@H]2C)cc1,0.0975
4,CN1C(=O)[C@@H]2[C@@H](CC(COc3ccccc3)=C3[C@@H](CCc4ccccc4)OB(O)C[C@@H]32)C1=O,-0.175
5,COc1cc(C(O)C2C=CC3C(=O)N(c4ccccc4)C(=O)C3N2Nc2ccccc2F)cc(OC)c1OC (stereo unspecified),0.337
6,CCCCN1CC=CC23O[C@@H]4/C=C\CCCOC(=O)C4[C@H]2C(=O)N(C(CO)C(C)C)[C@@H]3C1=O (stereo partly specified),-0.192
7,O=C1N(CCS(=O)(=O)c2ccccc2)c2ccccc2C[C@]12N=C(c1ccc(OCCCO)cc1)O[C@@H]2c1ccccc1,0.311
8,O=C1NC(=O)C2C1C=CC(C(O)c1ccc([N+](=O)[O-])cc1)N2Nc1ccccn1 (stereo unspecified),-0.329
9,O=C1[C@H]2C=C(I)[C@H](C[C@@H]2OCCCCCCO)[C@@]12CO2,-0.0716
10,CN(C)C(=O)[C@]1(Cc2ccccc2)N=C(c2ccc(OCCCO)cc2)O[C@@H]1c1ccccc1CN=[N+]=[N-],0.438
11,Cc1ccc(C(C)CC(O)C2C=CC3C(=O)N(C)C(=O)C3N2Nc2ccccc2)o1 (stereo unspecified),0.0621
12,CCCCCCc1nc(-c2ccc(-c3ccc(Cl)c(Cl)c3)o2)cc2c1[Si](C(C)C)(C(C)C)OC2,-0.0104
13,CC1CC/C=C\[C@H]2OC34C=CCN(c5ccc(Cl)cc5)C(=O)[C@H]3N(CCCCCCO)C(=O)[C@]4(C)C2C(=O)O1 (stereo partly specified),-0.487
14,C=C(CCCC)/C(=C/C[C@H](OC(=O)c1ccncc1)c1cccc(OCCO)c1)c1cnc2ccccc2c1,0.469
15,C[C@@H]1ON(c2ccccc2)[C@H](c2ccccc2)[C@H]1C(=O)O,0.209
16,CCOC(=O)C1=CC[C@@H](c2ccc(OC)cc2)N(S(=O)(=O)c2ccc(C)cc2)[C@H]1CC,0.493
17,COC(=O)[C@@]1(Cc2ccc(OC)cc2)[C@H]2c3cc(C(=O)N(C)C)[nH]c3C[C@H]2CN1C(=O)c1ccccc1,0.0999
18,CCCCC(O)C1C=CC2C(=O)N(c3ccccc3)C(=O)C2N1Nc1ccccc1 (stereo unspecified),0.438
19,CC(C)OC(=O)CC(=O)CC(O)c1cccc([N+](=O)[O-])c1 (stereo unspecified),0.4
20,O=C1NC(=O)C2C1C=CC(C(O)c1ccc(B(O)O)cc1)N2Nc1ccc(Cl)cc1Cl (stereo unspecified),0.265
21,O=C1c2ccccc2[C@@]2(Cc3ccccc3N(Cc3ccccc3)C2=O)[C@H](c2ccc(CO)cc2)N1Cc1ccccc1Cl,-0.0858
22,CO[C@H]1O[C@H](CO)[C@@H](OC(=O)Nc2ccccc2)[C@H](OC(=O)Nc2ccccc2)[C@H]1OC(=O)Nc1ccccc1,0.972
23,COCCCNC(=O)[C@@]1(CCS(=O)(=O)c2ccccc2)COC(c2ccc(OCCCO)cc2)=N1,0.394
24,COc1ccc(C(O)C2C=CC3C(=O)NC(=O)C3N2Nc2ccc(Cl)cc2Cl)c2ccccc12 (stereo unspecified),0.486
25,O=C1C[C@@](C(=O)O)(c2ccc([N+](=O)[O-])cc2)[C@@H](c2ccc(CO)cc2)N1C1CCCCC1,0.54
26,CC(C)(C)N1CC=CC23O[C@@H]4/C=C\CCCOC(=O)C4[C@H]2C(=O)N(CCCCCO)[C@@H]3C1=O (stereo partly specified),-0.716
